MARV entry inh: qHTS for Inhibitors of binding or entry into cells for Marburg Virus. Marburg virus pseudotype entry/binding inhibition, cell-based. Potency, µM (doses to about 49.2 µM), for the others: top-dose activity change, negative = inhibition, hits mostly inhibitors. actives 6.5% (n = 18,000)
LASV entry inh: qHTS for Inhibitors of binding or entry into cells for Lassa Virus; Potency, µM (highest dose often 49.2 µM), inactives show top-dose activity change, negative = inhibition, actives largely listed as inhibitors; Lassa virus pseudotyped entry inhibition, cell-based qHTS; actives 4.1% (n = 18,000)
Starred values were filed as active, the others as inactive; ? = inconclusive; . = no result shown; ! = not confirmed by another sample; [ ] = another dose, or the depositor's remark. The list is not random: actives were taken first. Their share in the collection is about 7.1%. Calls follow the shape of the full dose curve; tested in HEK293 cells. % is scaled to controls: 0 for no effect and ±100 for the full control effect; potency is read from the fitted curve at half-maximal effect.

SMILES	MARV entry inh	LASV entry inh
CC(Cc1ccccc1)NCc1ccccc1Cl (stereo unspecified)	3%	-2%
[Cl-].[Cl-].[Hg+2]	2.8µM*	3.2µM*
CCOC(=O)OC[C@H]1O[C@H](c2cc(C)cc(C)c2)C=C[C@H]1OC(=O)OCC	2%[8.59 µM]	4%[8.59 µM]
O=C(Nc1ccc(C(=O)N2CCCCC2)cc1)c1ccccc1	80%	32%
Oc1ccc2c3c1O[C@H]1c4c(c5ccccc5n4Cc4ccccc4)C[C@@]4(O)C(C2)N(CC2CC2)CC[C@]314	7.9µM*	14µM*
CN1[C@@H]2CC[C@H]1CC(OC(c1ccc(F)cc1)c1ccc(F)cc1)C2 (stereo partly specified)	7.9µM*	14µM*
O=C(CCCN1CCC(n2c(=S)[nH]c3ccccc32)CC1)c1ccc(F)cc1	?	-20%
COC1=C[C@@H](C(=O)N[C@H]2CCCC[C@H]2NC(C)=O)[C@]2(C)Cc3ccccc3[C@H]2CC1=O	?	6%[8.59 µM]
CCN1C(=O)NC(c2ccco2)C(C(=O)OC)=C1C (stereo unspecified)	5%[8.59 µM]	-20%[8.59 µM]
CC=COC(=O)N[C@@H](c1ccccc1)[C@]1(C(C)=O)CCOC1=O	7%[8.59 µM]	24%[8.59 µM]
COC(=O)c1ccc(CN2C(=O)[C@@]3(CC(C)=C[C@@H](COc4ccccc4)O3)c3ccccc32)cc1	21%[8.59 µM]	-15%[8.59 µM]
CC(C)(C)c1nc(-c2ccccc2)oc1Nc1ccc2ccccc2c1	-24%[8.59 µM]	31%[8.59 µM]
O=C(O)c1cccc(-c2noc(-c3ccccc3F)n2)c1	3.2µM*	8.9µM*
CCC1(C2CCN(C(=O)c3coc4c3C(=O)CCC4)CC2)NC(=O)N(CCc2scnc2C)C1=O (stereo unspecified)	7%	1%
CCOC(=O)C(CCc1ccccc1)NC1CCc2ccccc2N(CC(=O)O)C1=O (stereo unspecified)	3%	-1%
COC(=O)C1=C(C)N(Cc2ccccc2)C(=O)NC1c1ccco1 (stereo unspecified)	13%[8.59 µM]	18%[8.59 µM]
COc1ccc(O[C@H]2C=C[C@@H](c3ccccc3)O[C@H]2CON=C2[C@H]3CCn4c(=O)n(-c5ccccc5)c(=O)n4[C@@H]3[C@H](O)[C@@H]3O[C@H]23)cc1	5%[8.59 µM]	6%[8.59 µM]
CC(=O)OC[C@H]1O[C@H](C#Cc2ccc(F)cc2F)C=C[C@H]1OC(C)=O	36%[8.59 µM]	1%[8.59 µM]
COC(=O)C1=CO[C@@H](C)[C@@H]2CN3CCc4c([nH]c5cc(OC)ccc45)[C@@H]3C[C@H]12	-12%	1%
CC(=O)OCOC(=O)CN(CC(=O)OCOC(C)=O)c1ccccc1OCCOc1ccccc1N(CC(=O)OCOC(C)=O)CC(=O)OCOC(C)=O	16µM*	?
CCCCC(C)/C=C(C)/C=C(\C)C(=O)NC1=CC(O)(/C=C/C=C/C=C/C(=O)NC2=C(O)CCC2=O)C2OC2C1=O (stereo unspecified)	3.2µM*	7.1µM*
COc1ccc(S(=O)(=O)N(CCO)c2ccccc2CN(C)C/C=C/c2ccc(Cl)cc2)cc1	8.9µM*	?
CCN(CC)c1ccc(C(=C2C=CC(=[N+](CC)CC)C=C2)c2ccccc2)cc1	0.28µM*	0.32µM*
COc1cc(CNC(=O)CCCC/C=C/C(C)C)ccc1O	7%	25µM*!
O=C(CSc1ncccn1)NCC1Cc2cccc(-c3ncccn3)c2O1 (stereo unspecified)	141µM*	-5%
SMILES	MARV entry inh	LASV entry inh
CC(C)(C)c1ccc(O[C@@H]2[C@H](O)CO[C@H]2C=CC#Cc2ccccc2)cc1	-16%[8.59 µM]	7%[8.59 µM]
CC(=O)Nc1c(N)[nH]c(=O)n(C)c1=O	-3%	4%
COC(=O)CC1OC1[C@H](C)[C@@H](OC)C(C)C (stereo partly specified)	-15%[8.59 µM]	.
Oc1ccc2c3c1O[C@H]1c4oc5ccccc5c4C[C@@]4(O)C(C2)N(CC2CC2)CC[C@]314	14µM*	?
Cc1cnc(-n2ncc(C(=O)N(C)CCc3ccccn3)c2-c2cccs2)nc1-c1ccc(F)cc1	-42%	-29%
COC1=C[C@H](C(=O)NC2CCN(Cc3ccccc3)CC2)[C@H](C)[C@@H](c2ccccc2)CC1=O	9%[8.59 µM]	18%[8.59 µM]
CCc1nn2ncccc2c1-c1ccnc(NC2CC2)n1	-14%	.
CC(CCN1CCCc2nc(C)c(C)cc21)=NO[C@H](C)CN1CCCc2nc(C)c(C)cc21	-41%[8.59 µM]	-17%[8.59 µM]
CCN(CC)CCOCCOC(=O)C(CC)(CC)c1ccccc1	22µM*	?
CO[C@H]1[C@H](NC(=O)c2cccs2)c2ccccc2C12CCN(Cc1cccn1-c1ccccn1)CC2	?	-1%
CC(=O)OC1CC(OC2C(O)CC(OC3C(O)CC(OC4CCC5(C)C(CCC6C5CC(O)C5(C)C(C7=CC(=O)OC7)CCC65O)C4)OC3C)OC2C)OC(C)C1OC1OC(CO)C(O)C(O)C1O (stereo unspecified)	0.28µM*	0.32µM*
COC[C@@H](O)[C@H]1OCc2ccccc2[C@@H]1C=Cc1ccccc1	-37%[8.59 µM]	0%[8.59 µM]
COC(=O)C1=C(C(=O)OC)[C@@H]2Nc3ccccc3[C@@]23C[C@@H](C(=O)OC)N(C(=O)NC(C)(C)C)C3=N1	2%[8.59 µM]	5%[8.59 µM]
CC1CCN(CCCC(=O)c2ccc(F)cc2)CC1	-19%	-3%
CC(=O)OC[C@H]1O[C@H](CC=NO[C@@H](C)CN2CCCc3nc(C)c(C)cc32)C=C[C@@H]1OC(C)=O	9%[8.59 µM]	-2%[8.59 µM]
O=C1C(Nc2ccccc2)=CC(=O)c2ncccc21	5.6µM*	11µM*
CC(CN(C)C)CN1c2ccccc2S(=O)(=O)c2ccccc21 (stereo unspecified)	?	-5%
c1ccc2c(c1)OCC(C1=NCCN1)O2 (stereo unspecified)	14µM*	?
Cc1cc(C)c(-c2cc([C@H](C)ON=C[C@@H](C)[C@H](OCc3ccccc3)C(C)C)on2)c(C)c1	6%[8.59 µM]	-2%[8.59 µM]
COc1ccc(-c2nn3ncccc3c2-c2ccnc(Nc3cccc(C(F)(F)F)c3)n2)cc1	13µM*	?
CCN1C(=S)NC(c2cccs2)C(C(=O)OC)=C1C (stereo unspecified)	38%[8.59 µM]	-24%[8.59 µM]
CN(C)CC/C=C1/c2ccccc2COc2ccccc21	?	3%
COc1ccc(CN2CCOc3c(cc(-c4ccc(OC)nn4)cc3OC)C2)c(O)c1	-19%	-21%
CNC(=O)c1cncc(C=Cc2c(C)cccc2C)c1	?	35%
CCN(CC)CCNC(=O)c1c(C)[nH]c(/C=C2\C(=O)Nc3ccc(F)cc32)c1C	8.9µM*	?
SMILES	MARV entry inh	LASV entry inh
Cc1ccc(S(=O)(=O)N[C@@H](Cc2ccccc2)C(=O)CCl)cc1	?	35µM*
C=CC1CC2C=CCOP(=S)(O1)O2 (stereo unspecified)	-23%	29%
C[C@H]1[C@@H](C(=O)N2CCCC2)CC(=NOCc2ccccc2)C(=NOCc2ccccc2)C[C@H]1c1ccccc1	-29%[8.59 µM]	.
CCCCCCCCCc1ccc(OCCOCCO)cc1	?	11µM*
COC(=O)C1=C(C)NC(C)=C(C(=O)OCCN(C)Cc2ccccc2)[C@H]1c1cccc([N+](=O)[O-])c1	?	-6%[17.8 µM]
CC(C)(C)c1ccc(C(=O)CCCN2CCC(OC(c3ccccc3)c3ccccc3)CC2)cc1	-67%	8.9µM*
c1ccc(Oc2ccc(Nc3ncc(-c4ccccc4)o3)cc2)cc1	5%	.
COc1ccccc1CNc1nc(-c2ccccc2CN(C)C)nc2ccccc12	11µM*	?
CCC(C)(C)c1ccc(O)cc1	13%	-2%

Source: PubChem (National Center for Advancing Translational Sciences (NCATS))
